PLC-gamma1 inh – blocks human PLC-gamma1 enzyme activity; purified PLC-gamma1, fluorogenic substrate, fluorescence; inhibition, % at 12.2 µM; 370,000 tested, 0.84% active; AID 720700; in the data active = inhibition above about 9.5%
ADAM17 inh – inhibitors of human ADAM17. P78536. recombinant ADAM17, EDANS/DABCYL FRET peptide cleavage. inhibition, % at 6.95 µM. 370,000 tested, 0.83% active. AID 720648;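 active = inhibition above the mean of compounds lying between control limits plus 3 SD, set per campaign, cut at about 8.5% in these data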;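 note: 0% = DMSO-only wells as the low control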
ADAM10 inh – inhibits human ADAM10 | O14672 | recombinant ADAM10, EDANS/DABCYL FRET peptide cleavage, 3 h | inhibition, % at 7 µM | 370,000 tested, 0.62% active;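 active = inhibition above a per-campaign cutoff equal to the mean of compounds falling between control-based bounds plus 3 SD, cut at about 20% in these data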;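 note: 0% = DMSO wells while the 100% control is not disclosed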
KLK7 zymogen act – activates the human kallikrein-7 zymogen. 370,000 tested, 0.9% active. activation, % at 7 µM. P49862. purified proKLK7, EDANS-DABCYL substrate fluorescence; 100% is mature enzyme control, 0% vehicle;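 active = activation above the mean of all tested compounds plus 3 SD, computed per campaign excluding outliers beyond control limits, cut at about 13% in these data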
Target sequence (P49862 whole entry, looked up): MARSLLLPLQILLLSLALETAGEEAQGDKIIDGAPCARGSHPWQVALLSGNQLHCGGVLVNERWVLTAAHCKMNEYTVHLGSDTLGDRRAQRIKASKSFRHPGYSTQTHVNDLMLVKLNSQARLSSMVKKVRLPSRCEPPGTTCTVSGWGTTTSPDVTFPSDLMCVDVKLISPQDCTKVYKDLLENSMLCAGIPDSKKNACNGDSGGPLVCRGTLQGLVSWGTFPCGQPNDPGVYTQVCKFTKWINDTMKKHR
PLCb3 inh – PLC-beta3 (human) inhibition, primary screen | Purified PLC-beta3, fluorogenic substrate, fluorescence | Q01970 | 370,000 tested, 0.18% active | inhibition, % at 12.2 µM; in the data active = inhibition above about 11%;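 note: 0% = median of compound wells on plate and 100% = full blocker control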
KLK7 act conf – proKLK7 activation, confirmation | AID 686949 | activation, % at 7 µM | 3,200 tested, 68% active | shares compounds with KLK7 zymogen act | purified proKLK7, EDANS-DABCYL substrate fluorescence; scaled: vehicle 0, mature enzyme 100;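 active = activation, as change over the incubation, above the mean of all tested compounds plus 3 SD, cut at about 13% in these data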
EDANS interfere – optically interferes with EDANS-DABCYL signal, flagging KLK7 hits | shares compounds with KLK7 zymogen act | EDANS-DABCYL substrate fluorescence interference, no enzyme, 4 h; solvent 0%, active enzyme control 100% | activation, % at 7 µM | 3,200 tested, 80% active;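 active = activation above the all-compound mean plus 3 SD, ignoring values outside control-based bounds, cut at about 4.8% in these data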;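 note: value is the 4 h activation minus the activation read at time zero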
An asterisk follows results filed as active; i = inactive; · = no result given. Sampled rows, rich in hits. Any-hit rate of the full collection: about 2.9%.

SMILES | PLC-gamma1 inh | ADAM17 inh | ADAM10 inh | KLK7 zymogen act | PLCb3 inh | KLK7 act conf | EDANS interfere
Cc1onc(-c2ccccc2Cl)c1C(=O)NC(=S)Nc1ccccc1C(N)=O | -37 | -79 | -254 | 13* | -37 | 8 | 9.1*
Cc1ccc(C=Nc2ccccc2C(N)=O)s1 | -270 | -332 | i | 17* | -313 | 12 | 14*
N#CC(c1ccc(Cl)cc1)c1nc2ccccc2nc1C(F)(F)F (stereo not drawn) | -2 | 4 | 8 | 0 | -1 | · | ·
Cc1c(-c2cccc(NC(=O)c3ccco3)c2)nc2ncccn12 | i | i | i | 91* | i | 69* | 81*
Cc1ccccc1N1CCN(C(=O)CCn2nnc3ccccc32)CC1 | -1 | -3 | -4 | 0 | 1 | · | ·
COc1ccc([C@@H]2[C@@H]3C(=O)N(C(C)(C)C)C(=O)[C@@H]3[C@]3(Cc4ccc(Cl)cc4)C(=O)N(c4ccc(Br)cc4)C(=O)N23)cc1 | 0 | 2 | 14 | 0 | 2 | · | ·
Cc1cccc(-c2cnc3cccnn23)c1 | i | -243 | i | 34* | i | 27* | 35*
COCCCNC(=O)C[C@H]1C[C@H](C(=O)N2CCCCC2)[C@@]2(C)c3[nH]c4cc(-c5ccco5)ccc4c3CCN2C1=O | i | -132 | -448 | 170* | i | 88* | 114*
Cc1ccc2c(c1)N(CCCC(=O)NCc1ccc(F)cc1)C(=O)CO2 | -2 | -3 | -9 | 0 | -2 | · | ·
O=c1c2ccccc2c(C=NC2CCS(=O)(=O)C2)c(O)n1-c1ccccc1 (stereo not drawn) | -13 | -8 | -34 | 14* | -13 | 15* | 16*
COc1cc(/C=C2\Oc3cc(O)ccc3C2=O)ccc1O | i | -29 | -115 | 55* | i | 36* | 36*
COc1ccc(CC2(CO)CCN(Cc3ccc(NC(C)=O)cc3)CC2)cc1 | 5 | -1 | 2 | 0 | -2 | · | ·
COc1ccc(-c2ccc3c(n2)CCCN3S(=O)(=O)c2ccc(C(F)(F)F)cc2)cc1 | -112 | -41 | -164 | 1 | -139 | · | ·
COc1cc(N2C[C@@]3(O)CC[C@@H](O)[C@@H](OC)[C@@H]3[C@@](C)(O)[C@@H]2CC=C(C)C)cc(OC)c1OC | -3 | -5 | -6 | 0 | -2 | · | ·
COC1CCC2(C)C(=CCC3C4CC(O)CC4(C)CCC32)C1 (stereo not drawn) | 1 | -3 | 1 | 0 | 3 | · | ·
Cc1cccc(NC(=O)N2CCC(N(C)CCC(C)C)CC2)c1 | 1 | -2 | -13 | 0 | 1 | · | ·
Cn1c(C(=O)NCC2CCCO2)cc2c(=O)n3ccccc3nc21 (stereo not drawn) | i | i | i | 59* | i | 68* | 73*
Cc1ccc(/C(N)=N/OC(=O)CCCc2ccccc2)cc1 | 2 | -3 | -1 | 1 | -1 | · | ·
CCOc1ccc(C(=O)/C=C/Nc2ccc(S(=O)(=O)Nc3cc(C)nc(C)n3)cc2)cc1 | -57 | -4 | -11 | 147* | -100 | 238* | 177*
N#Cc1ccc(-c2cccc3nccn23)cc1 | i | i | i | 78* | i | 73* | 68*
Cc1ccc(OCCN2CCN(CC(O)Cn3c4ccccc4c4ccccc43)CC2)cc1 (stereo not drawn) | -4 | -1 | 1 | 0 | -7 | · | ·
CC(C)(C)c1ccc(C#C[C@@H]2C=C[C@@H](O)[C@@H](COC(=O)Nc3ccccc3)O2)cc1 | 4 | 7 | 13 | 0 | 1 | · | ·
c1cc2c3c(cccc3c1)C(N1CCCCCC1)=N2 | -382 | -40 | -162 | 52* | -435 | 7 | 9.4*
C=CCOc1ccccc1CN(CCc1ccccc1)C(=O)c1cccc(S(C)(=O)=O)c1 | 1 | 1 | 1 | 0 | -9 | · | ·
O=c1ccc2c(-c3ccccc3)c3ccc(O)cc3oc-2c1 | i | -20 | -49 | 25* | i | 49* | 51*
Cc1nn(-c2ccc(F)cc2)c2sc(C(=O)OC3CCOC3=O)cc12 (stereo not drawn) | -61 | -47 | -281 | 20* | -78 | 24* | 23*
COCCCNC(=O)c1ccc2nc3ccccc3c(=O)n2c1 | i | -447 | i | 31* | i | 60* | 68*
